# According to PubChem BioAssay (EPA / NIEHS):
# Inconclusive results are not listed. Where a structure was tested more than once in an assay, its records may differ in their call. Activity calls are given as the source filed them. Rule for the calls: active = hit-call score of the fitted dose curve at least 0.9, where 1 is the maximum; inconclusive = response in the unintended direction; inactive = score below 0.9.
# Molecular target: Retinoic acid receptor RXR-alpha (Homo sapiens) (UniProt P19793)
# Assay: OT_NURR1_NURR1RXRa_0480: Odyssey Thera (OT) 8-hour HEK293T Protein Complementation Assay for Nurr1/retinoid X receptor (RXR) (AID 2283385)
# Summary of the method: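 8 h compound exposure, HEK293T; Nurr1/RXRα fragment complementation; fluorescence intensity; positive fitting direction vs DMSO baseline.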
# Chain of Retinoic acid receptor RXR-alpha (Homo sapiens) (P19793 whole entry, looked up): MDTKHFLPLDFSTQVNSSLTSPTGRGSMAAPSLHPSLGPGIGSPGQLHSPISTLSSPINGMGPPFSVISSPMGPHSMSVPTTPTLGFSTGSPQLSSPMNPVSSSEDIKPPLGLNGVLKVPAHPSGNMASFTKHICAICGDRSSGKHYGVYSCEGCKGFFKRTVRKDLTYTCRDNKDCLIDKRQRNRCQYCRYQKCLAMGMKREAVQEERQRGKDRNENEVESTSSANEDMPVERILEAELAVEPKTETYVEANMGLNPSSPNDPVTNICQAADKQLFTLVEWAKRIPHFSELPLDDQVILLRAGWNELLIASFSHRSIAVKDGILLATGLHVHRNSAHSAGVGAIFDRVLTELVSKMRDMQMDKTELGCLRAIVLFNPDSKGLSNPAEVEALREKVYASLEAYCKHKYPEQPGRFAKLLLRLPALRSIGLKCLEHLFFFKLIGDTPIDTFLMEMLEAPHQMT
Compound,outcome,AC50
CCN(CC)c1ccccc1,inactive,
CO/N=C(/C(=O)OC)c1ccccc1COc1ccccc1C,inactive,
CCC(C)(C)c1ccc(O)cc1,inactive,
Nc1ccc(Cl)cc1,inactive,
CCOc1ccc(C(C)(C)COCc2cccc(Oc3ccccc3)c2)cc1,inactive,
CCOP(=S)(OCC)SCSCC,inactive,
O=P1(N(CCCl)CCCl)NCCCO1 (stereo not drawn),inactive,
Cc1ccc([N+](=O)[O-])cc1C,inactive,
CCCCC(CC)COC(=O)c1c(Br)c(Br)c(Br)c(Br)c1C(=O)OCC(CC)CCCC (stereo not drawn),inactive,
CCCCC(CC)COP(=O)(Oc1ccccc1)Oc1ccccc1 (stereo not drawn),inactive,
CCCCCCCc1ccc(O)cc1,inactive,50 µM (active)
O=P(Oc1ccccc1)(Oc1ccccc1)Oc1ccccc1,inactive,
CCCCN(CCCC)N=O,inactive,
CCCCc1ccccc1,inactive,
Cc1ccc(N)cc1N,inactive,
O=[N+]([O-])c1ccc(Cl)c(Cl)c1,inactive,
CCNc1nc(Cl)nc(NC(C)(C)C)n1,inactive,
O=C(CBr)OCc1ccccc1,inactive,
O=NN1CCCC1,inactive,
CCCN(CCC)c1c([N+](=O)[O-])cc(C(C)C)cc1[N+](=O)[O-],inactive,75.7 µM (active)
CCCCc1ccc(O)cc1,inactive,
CCCCN(CCCC)SN(C)C(=O)Oc1cccc2c1OC(C)(C)C2,inactive,86.2 µM (active)
O=P(OCC(Br)CBr)(OCC(Br)CBr)OCC(Br)CBr (stereo not drawn),inactive,
FC(F)(F)c1ccc(Cl)cc1,inactive,
OCC1CO1 (stereo not drawn),inactive,
O=S1(=O)OCC2C(CO1)C1(Cl)C(Cl)=C(Cl)C2(Cl)C1(Cl)Cl (stereo not drawn),inactive,

# Molecular target: Retinoic acid receptor RXR-alpha (Homo sapiens) (UniProt P19793)
# Assay: OT_NURR1_NURR1RXRa_1440: Odyssey Thera (OT) 24-hour HEK293T Protein Complementation Assay for Nurr1/retinoid X receptor (RXR) (AID 2283386)
# Summary of the method: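 Interaction of Nurr1 with RXRα brings fused reporter fragments together in human HEK293T cells, restoring a functional reporter. Fluorescence intensity is measured 24 h after chemical treatment, and values are analysed in the positive direction against DMSO.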
Compound,outcome,AC50
CCN(CC)c1ccccc1,inactive,
CCC(C)(C)c1ccc(O)cc1,,66.4 µM (active)
CC(C)(C)OOC(C)(C)C,inactive,
Nc1ccc(Cl)cc1,inactive,2.33 µM (active)
CCOc1ccc(C(C)(C)COCc2cccc(Oc3ccccc3)c2)cc1,inactive,
O=P1(N(CCCl)CCCl)NCCCO1 (stereo not drawn),inactive,
Cc1ccc([N+](=O)[O-])cc1C,inactive,
CCCCC(CC)COC(=O)c1c(Br)c(Br)c(Br)c(Br)c1C(=O)OCC(CC)CCCC (stereo not drawn),inactive,
CCCCC(CC)COP(=O)(Oc1ccccc1)Oc1ccccc1 (stereo not drawn),,82.1 µM (active)
CCCCCCCc1ccc(O)cc1,inactive,50 µM (active)
O=P(Oc1ccccc1)(Oc1ccccc1)Oc1ccccc1,inactive,
CCCCN(CCCC)N=O,inactive,
CC(C)(C)N(NC(=O)c1ccc(Cl)cc1)C(=O)c1ccccc1,inactive,
CCCCc1ccccc1,inactive,
Cc1ccc(N)cc1N,inactive,
CCOC(=O)c1ccccc1N,inactive,
CCNc1nc(Cl)nc(NC(C)(C)C)n1,inactive,
O=C(CBr)OCc1ccccc1,inactive,
CCCN(CCC)c1c([N+](=O)[O-])cc(C(C)C)cc1[N+](=O)[O-],inactive,80.9 µM (active)
CCCCc1ccc(O)cc1,inactive,
CCCCN(CCCC)SN(C)C(=O)Oc1cccc2c1OC(C)(C)C2,inactive,84.7 µM (active)
O=P(OCC(Br)CBr)(OCC(Br)CBr)OCC(Br)CBr (stereo not drawn),,73.9 µM (active)
FC(F)(F)c1ccc(Cl)cc1,inactive,
OCC1CO1 (stereo not drawn),inactive,
c1nc[nH]n1,inactive,
